Molecules are shown by their SMILES. Results filed as inconclusive are left out. A call without a number means that no potency is given here. Calls of active or inactive are those of the source. Calls come from the whole dose curve; as a rule, active = well fitted inhibition curve with a large enough effect in the repeat runs; inconclusive = weak or mixed curves, or effect the other way; inactive = no such curve, though single readings can be large or run the other way.

Among the data in PubChem BioAssay (Tox21) are Potency values, retold here.
Potency is the fitted concentration of half-maximal effect.

A short description of this test: qHTS assay to identify small molecule antagonists of the retinoic acid receptor (RAR) signaling pathway (AID 1159552; note: nearly all actives have a fitted effect of over 50% in size). The following applies: C3RL4 RARE luciferase reporter, retinol-stimulated, 6 h; series mostly up to 92.4 µM. An outline of the steps:
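C3RL4 RARE-luc cells, overnight plating; retinol 1 uM final added right after compound; 6 hr 37 C; luciferase read at 30 min RT.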
On to `C[C@@H]1CC[C@@]2(OC1)O[C@H]1[C@@H](O)[C@H]3[C@@H]4CC[C@H]5C[C@@H](O[C@@H]6O[C@H](CO)[C@H](O[C@@H]7O[C@H](CO)[C@@H](O)[C@H](O[C@@H]8OC[C@@H](O)[C@H](O)[C@H]8O)[C@H]7O[C@@H]7O[C@H](CO)[C@@H](O)[C@H](O[C@@H]8O[C@H](CO)[C@@H](O)[C@H](O)[C@H]8O)[C@H]7O)[C@H](O)[C@H]6O)[C@H](O)C[C@]5(C)[C@H]4CC[C@]3(C)[C@H]1[C@@H]2C`, for which the Potency was 20.5 µM (active).
The entry for `ClCc1ccccc1CCl` is “inactive”; for `COc1ccc(OC)c(CC(C)N)c1` (stereo not drawn) it is “inactive”.
The entry for `ClC(Cl)=C(c1ccc(Cl)cc1)c1ccc(Cl)cc1` is “inactive”.
As for `C[C@@H](Oc1ccc(Cl)cc1Cl)C(=O)O`, the entry is “inactive”; as for `O=C(NC(=O)c1c(F)cccc1F)Nc1cc(Cl)c(OC(F)(F)C(F)F)c(Cl)c1`, “inactive”; as for `CCCCCCCCCCBr`, “inactive”.
Consider `CC(C)(C)OO`, for which the Potency entry is “inactive”.
The entry for `BrCC(Br)c1ccccc1` (stereo not drawn) is “inactive”.
As for `ClC1=C(Cl)[C@]2(Cl)[C@@H]3[C@@H](Cl)[C@@H](Cl)C[C@@H]3[C@@]1(Cl)C2(Cl)Cl`, the entry is “inactive”; as for `OC(Cc1ccccc1Cl)(Cn1cncn1)C1(Cl)CC1` (stereo not drawn), “inactive”; as for `COc1ccc(OC)c(C=O)c1`, “inactive”.
As for `CCOC(=O)c1ccccc1S(=O)(=O)NC(=O)Nc1nc(Cl)cc(OC)n1`, the entry is “inactive”; as for `CC(Cl)CN(C)C` (stereo not drawn), “inactive”.
In the case of `CCCCOP(=O)(CCCC)OCCCC`, the Potency entry is “inactive”.
For the compound `[Cl][Sb]([Cl])[Cl]`, the Potency entry was “inactive”.
As for `c1ccc(OCC2CO2)cc1` (stereo not drawn), the entry is “inactive”.
As for `CCOP(=S)(OCC)OC(Cl)C(Cl)(Cl)Cl` (stereo not drawn), the entry is “inactive”.
